# A number with no mark means an inactive call.
# Key:
# [1] = test system: Sporothrix brasiliensis CBS 133006; assay: growth inhibition relative to untreated control; higher = more growth inhibition (more antifungal activity), active = 80 or more; extreme values may be limits of the assay; conditions: 1 µM; 48 h
# Outline: (§1)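 Yeast-form cells of the reference isolates (grown 7 days in brain heart infusion broth with 2% glucose at 36°C) were exposed at 1 x 10^5 CFU/ml to library compounds at a final 1 μM for 48 h at 35°C in 5% CO2. Growth was checked by visual inspection under an inverted light microscope and quantified by spectrophotometric readings. The value is percent growth inhibition relative to untreated control. Runs were in quadruplicate.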
# [2] = test system: Sporothrix schenckii ATCC 32286; assay: as above; conditions: 1 µM; 48 h
# Outline: as §1
Structure (SMILES),growth inhibition [1],growth inhibition [2]
COc1ccc(-c2nc(-c3cccc(NC(=O)Cc4ccc(F)cc4)c3)no2)cc1OC,6.25%,4%
COc1ccc(-c2onc(C(F)(F)F)c2-c2ccc(Cl)cc2)c(O)c1,11.8%,6%
COc1cc(Br)cc2cc(C(=O)Nc3cccc(C(F)(F)F)c3)c(=O)oc12,11.5%,6.75%
COc1ccc(Cl)cc1NC(=O)CN(C)C(=O)c1cnn(-c2ccccc2)n1,14.5%,15.2%
CC[C@@H]([C@H](C)O)n1ncn(-c2ccc(N3CCN(c4ccc(OC[C@@H]5CO[C@@](Cn6cncn6)(c6ccc(F)cc6F)C5)cc4)CC3)cc2)c1=O,73%,88.5% (active)
CN1CCC(NCc2cccc(-c3ccc(S(=O)(=O)NCc4ccccc4)cc3)c2)CC1,8%,13.5%
NCC(c1cccs1)S(=O)(=O)c1ccccc1 (centres undefined),24.2%,0%
O=C(NC1CC1)c1ccc(CSCc2ccccc2Cl)o1,6.25%,2%
CC(=O)NCC1CN(c2ccc(-c3ccc(CO)cc3)c(F)c2)C(=O)O1 (centres undefined),4%,13.2%
CCCn1c(CNc2ccccc2O)nc2ccccc21,11.2%,13.2%
Cc1ccc2[nH]c3c(NCCN(C)C)ncnc3c2c1,2%,0%
CC1CCCN(C(=O)C(C)Nc2cc(Cl)ccc2N2CCOCC2)C1 (centres undefined),11.5%,0.5%
